PubChem BioAssay AID686978 (National Center for Advancing Translational Sciences (NCATS), 2013)
Screen size: about 420,000 compounds; about 64,000 (15%) were called active. Roughly 27% stayed inconclusive and do not appear here. Calls follow the shape of the dose curve; as a rule, active = well fitted inhibition curve with a large enough effect; inconclusive = small, poorly fitted or top-dose-only effect; inactive = flat fitted curve, though single readings scatter. The list is a sample of the results. A call without a number means that no potency is given here.

experiment: qHTS for Inhibitors of human tyrosyl-DNA phosphodiesterase 1 (TDP1): qHTS in cells in absence of CPT; conditions: DT40 Tdp1-/- hTDP1 cells, no CPT, ATP luminescence, 48 h; activity change, negative = growth inhibition: at 46.2 µM (top of the series); also: nearly all actives have a fitted effect of over 55% in size
In short: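 DT40 Tdp1-/-;hTDP1 cells, no CPT (DMSO vehicle only), 400 cells/well; compounds pin-transferred; ≥48 hr, 37 °C; CellTiter-Glo 30 min RT dark, luminescence read.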
Potency is read from the fitted curve at half-maximal effect.

Row | SMILES | Potency
1 | COc1cccc(/C=C2\SC(=N)N(c3ccc(F)cc3)C2=O)c1 | inactive
2 | COCCOC(=O)C1=C(C)Nc2nc(C)nn2C1c1ccccc1 (centres undefined) | inactive
3 | O=c1cc(CN2CCN(S(=O)(=O)/C=C/c3ccccc3)CC2)c2ccc(O)cc2o1 | 20.6 µM (active)
4 | O=C(Nc1ccc2c(c1)C(=O)OC2)Nc1cccc2ccccc12 | inactive
5 | COc1ccc(C)cc1S(=O)(=O)NCCc1ccccc1 | inactive
6 | Cc1ccc(N2CC(C(=O)Nc3cc(Cl)ccc3-n3cncn3)CC2=O)cc1 (centres undefined) | inactive
7 | CCc1cccc(NC(=O)COC(=O)c2cc(=O)c3ccccc3o2)c1 | inactive
8 | CCOc1ccc(CCN2C(=O)C(=O)N([C@@H](CC(C)C)CN3CCC[C@H]3CN3C(=O)C(=O)NC[C@@H]3Cc3ccccc3)C[C@@H]2CC(C)C)cc1 | inactive
9 | C/C(CC(=O)Nc1cccc(F)c1)=N\NC(=O)C(=O)NC1CCCCC1 | inactive
10 | CCC(=O)OCc1c(C(F)(F)F)nn(C)c1Oc1cccc(C(F)(F)F)c1 | inactive
11 | O=C(COC(=O)CCC(=O)c1cccs1)NCc1ccco1 | inactive
12 | CCN1CCN(C(=O)CSc2ccc(C)cc2)CC1 | inactive
13 | CC(=O)c1c(C)[nH]c(C(=O)OCC(=O)Nc2c(C)cccc2C)c1C | 13 µM (active)
14 | CCN(CC)CCNC(=O)Cn1ncc2c3ccccc3n(Cc3ccccc3C)c2c1=O | 25.9 µM (active)
15 | O=C(NCCc1ccc(C(F)(F)F)cc1)c1ccc2c(c1)OCO2 | inactive
16 | O=C(CN1CCOCC1)Nc1c(Cl)cc(Cl)cc1Cl | inactive
17 | CCOC(=O)N1CCN(Cc2nnc(-c3ccccc3Cl)o2)CC1 | inactive
18 | C=CCSc1nc(Cc2ccc(Cl)cc2)nc2ccccc12 | inactive
19 | O=C(CCN1C(=O)C2C3C=CC(C3)C2C1=O)Nc1ccccc1F (centres undefined) | inactive
20 | COc1cc(C(=S)N2CCOCC2)ccc1O | inactive
21 | COc1ccc(CN2CC[C@H]3C=CC[C@@H](C(=O)N4CCOCC4)[C@H]3C2=O)cc1OC | inactive
22 | CN(C)C(CNC(=O)c1ccc(OCc2cn3ccccc3n2)cc1)c1ccco1 (centres undefined) | inactive

Row | SMILES | Potency
23 | COc1ccc(Cc2n[nH]c(=S)n2NC(=O)Nc2ccc(C)cc2)cc1 | inactive
24 | C=CCN(CC=C)C(=O)CN1C(=O)c2ccccc2C1=O | inactive
25 | Cc1nc2cc(NCc3cccs3)ccc2n1C | inactive
26 | Cc1ccc(-c2c[n+](CC(=O)Nc3ccccc3)c3n2CCC3)cc1 | 11.6 µM (active)
27 | CC(OC(=O)/C=C/c1ccccc1)C(=O)NC1CCCCC1C (centres undefined) | inactive
28 | CCOC(=O)c1c(C)[nH]c(C)c1C(=O)CSc1nc(N)cc(N)n1 | inactive
29 | CCC1(C)CC(=O)NC1=O (centres undefined) | inactive
30 | O=c1ccc2cc(S(=O)(=O)Nc3ccccc3F)ccc2o1 | inactive
31 | COc1cccc(Cn2c(SCc3ccc(C(=O)N4CCCCC4)cc3)nc3ccncc32)c1 | 20.6 µM (active)
32 | CN(C(=O)COC(=O)c1cc(-c2ccco2)nc2ccccc12)C1CCS(=O)(=O)C1 (centres undefined) | inactive
33 | CCCCC(=O)Nc1c2c(nn1-c1ccc([N+](=O)[O-])cc1)CS(=O)(=O)C2 | inactive
34 | O=C1C(Cl)=C(Oc2ccccc2)C(=O)c2ccccc21 | 0.259 µM (active)
35 | c1ccc(-n2ncc(-c3nn[nH]n3)n2)cc1 | inactive
36 | CN(C)c1ccc(C=Nc2ccc(/C=C/c3ccnc4ccccc34)cc2)cc1 | 17.8 µM (active)
37 | Cc1ccc(S(=O)(=O)NCC(=O)NNC(=O)c2ccc(Br)cc2)cc1C | inactive
38 | C/C(Cc1ccccc1)=N\NC(=O)CNC(=O)c1ccc2c(c1)OCCO2 | inactive
39 | Cn1c(CSCC(=O)Nc2ccccc2)nnc1SCc1ccccc1 | inactive
40 | C/C(=N\NC(=S)NC1CCCCC1)c1ccc(C)o1 | 23.1 µM (active)
41 | C/C=C\C=C\C(=O)N1CC2(CC(c3cccc(NC(=O)/C(C)=C\C)c3)=NO2)C[C@H]1C(N)=O (some centres undefined) | inactive
42 | COc1ccc2[nH]c(=O)c(-c3noc(-c4ccc(F)cc4)n3)cc2c1 | inactive
43 | C=CCOc1ccccc1CNn1c(C)n[nH]c1=S | inactive
44 | CCc1c(SCCC(=O)O)nc2ccccc2c1C | inactive

Row | SMILES | Potency
45 | CCc1nnc(NC(=O)CSc2nnnn2-c2cccc(C(C)=O)c2)s1 | inactive
46 | Cc1ccc(S(=O)(=O)N2[C@@H](Cc3ccccc3)CO[C@H]2CC(=O)OCc2ccccc2)cc1 | 23.1 µM (active)
47 | c1ccc(CSCCc2ccncc2)cc1 | inactive
48 | CC(C(=O)O)n1cnc2sc3c(c2c1=O)CCCC3 (centres undefined) | inactive
49 | Cc1ccc(-c2ccc(CN3C(C(C)C)C(=O)N(Cc4cn(CCC5OCCO5)nn4)CCS3(=O)=O)cc2)cc1 (centres undefined) | 7.31 µM (active)
50 | O=C(Nc1nnc(Cc2ccc(Cl)cc2)s1)c1ccncc1 | inactive
51 | CCC(C)NC(=O)Cn1c(=O)n(-c2ccc(Cl)cc2)c(=O)c2c3c(sc21)CCCC3 (centres undefined) | inactive
52 | COc1cc(C(C)=O)ccc1OC(=O)CN1C(=O)c2ccccc2C1=O | inactive
53 | O=[N+]([O-])c1ccc(F)cc1Oc1nc(-c2cccnc2)nc2ccccc12 | 18.4 µM (active)
54 | COc1ccc(N2CCN(C3CC(=O)N(c4ccc5c(c4)OCCO5)C3=O)CC2)cc1 (centres undefined) | inactive
55 | O=C(COC(=O)c1ccc(O)cc1O)NNC(=O)c1cccs1 | inactive
56 | O=C(OCC(=O)N1CCCC1)c1ccc(Cl)nc1 | inactive
57 | CC1CCCCN1S(=O)(=O)c1ccc(F)c(C(=O)Nc2ccccc2C(F)(F)F)c1 (centres undefined) | 18.4 µM (active)
58 | CCn1c(SCC(=O)NCc2ccco2)nnc1-c1ccc(N)cc1 | inactive
59 | COc1ccccc1/C=C/c1nc(C#N)c(NC(C)c2ccccc2)o1 (centres undefined) | 16.4 µM (active)
60 | O=C(O)C1CCCCC1C(=O)N1CCN(S(=O)(=O)c2ccc(F)cc2)CC1 (centres undefined) | inactive
61 | Cc1ccc(C(=O)COC(=O)c2cccc(N3C(=O)c4c(C)nc5ccccc5c4C3=O)c2)cc1C | inactive
62 | CSc1ncccc1C(=O)Nc1cccc(S(=O)(=O)N2CCOCC2)c1 | inactive
63 | COc1ccc(NC(=O)CNC(=O)Cc2ccccc2)cc1OC | inactive
64 | CC(=O)Nc1ccc(Nc2nc3c(S(=O)(=O)c4ccc(C)c(C)c4)nnn3c3ccccc23)cc1 | inactive
